# The other results are listed elsewhere or left out. Calls of active or inactive are those of the source.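 How the source made its calls, unless noted: active means GFP response above 150% of the DMSO level; inconclusive means fewer than 70 events counted for a yeast strain; inactive means the rest.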
# What was measured:
# [1] = hit retest on RPL19A-GFP reporter strain – cell-based, S. cerevisiae, flow cytometry, cherry picks, mother/daughter gates, confirmation (AID 2270;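 active means GFP response below 50% of the DMSO control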); conditions: 3 h, at 10 µM, stronger effect = lower value, 100 = same GFP as DMSO wells
# [2] = yeast TOR pathway reporter LAP4-GFP change – cell-based, cherry picks, flow cytometry, mother/daughter gates, confirmation (AID 2271;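 active means GFP response above 150% of the DMSO control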;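 further: ratio of sample to DMSO plate mean so 100% equals DMSO level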); conditions: S. cerevisiae LAP4-GFP strain, 3 h, at 10 µM, stronger effect = higher value, 100 means same as DMSO control
# [3] = TOR pathway reporter MEP2-GFP, retest of hits – S. cerevisiae, flow cytometry GFP, cherry picks, confirmation (AID 2272;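 active means GFP response above 150% of the DMSO control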;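 further: ratio of well signal to plate DMSO mean so 100% equals DMSO level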); conditions: S. cerevisiae MEP2-GFP strain, 3 h, at 10 µM, stronger effect = higher value
# [4] = yeast AGP1-GFP fluorescence change, single-dose – cell-based, flow cytometry, S. cerevisiae, cherry picks, confirmation (AID 2273);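 further: median GFP channel fluorescence over the whole cell population gate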; conditions: S. cerevisiae AGP1-GFP strain, 3 h, at 10 µM
# [5] = TOR pathway CIT2 reporter hit retest – S. cerevisiae, GFP fusion, cherry picks, mother/daughter gates, confirmation (AID 2274); conditions: S. cerevisiae CIT2-GFP strain, flow cytometry, 3 h, at 10 µM, stronger effect = higher value
# [6] = green-channel fluorescence artefact in S. cerevisiae – s288c strain, artefact control for yeast TOR pathway GFP screen, dose response (AID 2757;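 active means fluorescence span over the dose series, or activity score, above about 33, limit read from the data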;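 further: thousands of bead-calibrated equivalent soluble fluorophore molecules from median cell fluorescence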); conditions: 520 nm autofluorescence, flow cytometry, 3 h, at 33 µM, stronger effect = higher value, zero means same as solvent-only cells
# [7] = reduced mouse 2C T cell binding to pMHC/ICAM-1 vesicles – MLPCN validation set, flow cytometry, LFA-1/ICAM-1 modulator project, pilot screen (AID 2523;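 active means response below a set limit, under 55% cells CD8-positive and vesicle-bound, and CD8 cells' 90th-percentile brightness under 279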;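 on vesicle binding response: mean PE anti-B7-1 fluorescence of CD8+ cells relative to row control; 100% = QL9-loaded vesicles with DMSO vehicle in the same plate row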); conditions: 2C mouse CD8+ T cells, at 7 µM, stronger effect = lower value; double positive events: measured here: CD8+/vesicle+ event percentage
# [8] = target: Integrin beta-1 (Homo sapiens) + Integrin alpha-4 (Homo sapiens) (UniProt P13612+P05556); experiment: alpha4beta1 integrin LIBS antibody binding reduction – U937 cells, HUTS-21 mAb, flow cytometry, validation set, VLA-4 allosteric modulator project, pilot screen (AID 2674;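 active means inhibition above 50%, about 3 SD of the validation set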;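 further: antibody binding induced by the VLA-4 ligand LDV present at three times its Kd; 0% = LDV ligand with antibody and no compound and 100% = antibody without LDV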); conditions: HUTS-21 LIBS mAb binding, at 6.7 µM, stronger effect = higher value, binding induced by LDV ligand
# Chain of Integrin beta-1 (Homo sapiens) + Integrin alpha-4 (Homo sapiens) (P05556 whole entry, looked up): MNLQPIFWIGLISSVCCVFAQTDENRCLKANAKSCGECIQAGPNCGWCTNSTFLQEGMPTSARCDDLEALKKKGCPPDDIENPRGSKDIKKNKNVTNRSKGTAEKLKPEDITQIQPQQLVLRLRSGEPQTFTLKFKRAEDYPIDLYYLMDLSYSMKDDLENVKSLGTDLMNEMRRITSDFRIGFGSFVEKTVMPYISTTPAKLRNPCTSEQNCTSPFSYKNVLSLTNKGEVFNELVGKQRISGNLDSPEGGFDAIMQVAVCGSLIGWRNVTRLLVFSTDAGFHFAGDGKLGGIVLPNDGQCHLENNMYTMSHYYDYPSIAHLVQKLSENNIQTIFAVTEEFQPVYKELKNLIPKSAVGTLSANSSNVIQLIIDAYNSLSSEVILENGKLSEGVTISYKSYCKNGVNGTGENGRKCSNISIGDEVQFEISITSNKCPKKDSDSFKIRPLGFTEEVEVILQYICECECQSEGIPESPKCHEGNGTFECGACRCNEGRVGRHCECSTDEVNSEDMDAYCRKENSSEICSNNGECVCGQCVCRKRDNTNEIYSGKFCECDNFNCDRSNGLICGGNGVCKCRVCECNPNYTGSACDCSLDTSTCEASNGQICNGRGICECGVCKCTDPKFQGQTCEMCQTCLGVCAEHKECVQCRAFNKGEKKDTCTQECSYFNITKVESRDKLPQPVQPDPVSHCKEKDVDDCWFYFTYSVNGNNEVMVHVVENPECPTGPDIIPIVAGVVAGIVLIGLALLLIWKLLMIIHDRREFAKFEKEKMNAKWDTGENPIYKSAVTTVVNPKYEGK
# Chain of Integrin beta-1 (Homo sapiens) + Integrin alpha-4 (Homo sapiens) (P13612 whole entry, looked up): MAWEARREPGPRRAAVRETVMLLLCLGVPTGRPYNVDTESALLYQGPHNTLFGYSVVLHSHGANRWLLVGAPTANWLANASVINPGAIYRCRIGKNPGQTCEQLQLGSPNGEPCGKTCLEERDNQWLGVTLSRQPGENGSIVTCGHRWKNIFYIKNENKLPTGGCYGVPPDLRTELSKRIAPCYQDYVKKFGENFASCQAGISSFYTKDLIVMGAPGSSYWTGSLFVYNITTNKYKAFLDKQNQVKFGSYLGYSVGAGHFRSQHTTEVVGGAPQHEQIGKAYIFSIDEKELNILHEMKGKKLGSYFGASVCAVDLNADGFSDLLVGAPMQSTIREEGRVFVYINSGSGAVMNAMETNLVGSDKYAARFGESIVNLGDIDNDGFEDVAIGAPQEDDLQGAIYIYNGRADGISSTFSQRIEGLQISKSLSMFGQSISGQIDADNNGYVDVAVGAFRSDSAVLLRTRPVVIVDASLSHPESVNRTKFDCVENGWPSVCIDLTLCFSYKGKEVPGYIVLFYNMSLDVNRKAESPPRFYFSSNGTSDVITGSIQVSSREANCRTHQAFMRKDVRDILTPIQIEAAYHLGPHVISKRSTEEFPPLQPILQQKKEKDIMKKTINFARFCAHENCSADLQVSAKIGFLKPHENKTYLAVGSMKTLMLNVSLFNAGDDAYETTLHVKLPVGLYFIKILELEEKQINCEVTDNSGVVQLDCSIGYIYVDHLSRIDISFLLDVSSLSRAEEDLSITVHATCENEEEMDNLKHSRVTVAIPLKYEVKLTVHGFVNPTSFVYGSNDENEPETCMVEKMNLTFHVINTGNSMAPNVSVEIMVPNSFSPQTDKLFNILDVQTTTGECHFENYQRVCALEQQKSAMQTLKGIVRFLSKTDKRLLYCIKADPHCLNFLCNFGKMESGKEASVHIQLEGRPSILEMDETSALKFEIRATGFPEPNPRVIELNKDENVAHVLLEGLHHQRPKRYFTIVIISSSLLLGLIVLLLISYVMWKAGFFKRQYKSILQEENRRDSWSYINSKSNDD
# [9] = calorie-restriction mimetic ROS inhibitors, yeast – validation compound set, pilot screen (AID 2706;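 active means superoxide response below 65% of plate, a cut near 3 SD across the whole screen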;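 further: yeast exposed to compound for one week at 30 degrees C before staining; 100% = mean of all compound wells on the same plate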); conditions: S. cerevisiae aging, superoxide DHE fluorescence; at 10 µM, stronger effect = lower value
# [10] = target: Beta-adrenergic receptor kinase 1 (Homo sapiens) (UniProt P25098); experiment: GRK2 binders displacing RNA aptamer, biochemical, validation, human GRK2, bead flow cytometry (AID 488806;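 active means aptamer binding inhibition above 30%, about 3 SD of noise from non-fluorescent compounds; inactive means inhibition at or below 30%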); conditions: bead-bound GRK2, FAM-aptamer displacement, at 10 µM, stronger effect = higher value
# Chain of Beta-adrenergic receptor kinase 1 (Homo sapiens) (P25098 whole entry, looked up): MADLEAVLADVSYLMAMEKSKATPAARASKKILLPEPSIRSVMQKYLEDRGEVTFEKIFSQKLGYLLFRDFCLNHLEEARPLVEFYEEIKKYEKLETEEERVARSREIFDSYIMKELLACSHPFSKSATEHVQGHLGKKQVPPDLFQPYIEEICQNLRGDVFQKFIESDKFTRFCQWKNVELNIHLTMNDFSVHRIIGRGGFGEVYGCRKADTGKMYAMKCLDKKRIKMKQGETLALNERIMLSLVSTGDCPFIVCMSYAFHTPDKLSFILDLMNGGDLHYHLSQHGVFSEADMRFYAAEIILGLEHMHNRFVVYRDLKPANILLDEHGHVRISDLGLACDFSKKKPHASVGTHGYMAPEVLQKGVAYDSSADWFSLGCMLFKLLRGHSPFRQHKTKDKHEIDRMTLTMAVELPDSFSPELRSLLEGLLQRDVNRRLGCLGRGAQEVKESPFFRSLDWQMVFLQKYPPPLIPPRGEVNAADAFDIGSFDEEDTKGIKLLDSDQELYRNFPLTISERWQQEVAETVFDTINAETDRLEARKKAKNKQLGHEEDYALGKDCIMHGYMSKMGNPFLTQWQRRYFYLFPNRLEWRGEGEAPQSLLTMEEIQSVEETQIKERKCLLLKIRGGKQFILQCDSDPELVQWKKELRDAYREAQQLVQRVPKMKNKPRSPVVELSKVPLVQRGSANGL
# [11] = target: AP-2 complex subunit beta (Homo sapiens) (UniProt P63010); experiment: beta-arrestin/AP2 interaction blockers – biochemical, validation set, GST-AP2 beads, flow cytometry, pilot screen (AID 504541;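 active means inhibition above 54%, about 3 SD of non-fluorescent compounds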;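 further: AP2 carries R879A mutation and is captured from E. coli lysate; bead-bound FITC arrestin peptide fluorescence measuring arrestin peptide binding to AP2; 0% = DMSO wells and 100% = excess unlabeled arrestin peptide control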); conditions: FITC arrestin peptide, at 10 µM, stronger effect = higher value, AP2 beta2 appendage fragment, R879A mutant
# Chain of AP-2 complex subunit beta (Homo sapiens) (P63010 whole entry, looked up, the tested form may be a part, one chain of several): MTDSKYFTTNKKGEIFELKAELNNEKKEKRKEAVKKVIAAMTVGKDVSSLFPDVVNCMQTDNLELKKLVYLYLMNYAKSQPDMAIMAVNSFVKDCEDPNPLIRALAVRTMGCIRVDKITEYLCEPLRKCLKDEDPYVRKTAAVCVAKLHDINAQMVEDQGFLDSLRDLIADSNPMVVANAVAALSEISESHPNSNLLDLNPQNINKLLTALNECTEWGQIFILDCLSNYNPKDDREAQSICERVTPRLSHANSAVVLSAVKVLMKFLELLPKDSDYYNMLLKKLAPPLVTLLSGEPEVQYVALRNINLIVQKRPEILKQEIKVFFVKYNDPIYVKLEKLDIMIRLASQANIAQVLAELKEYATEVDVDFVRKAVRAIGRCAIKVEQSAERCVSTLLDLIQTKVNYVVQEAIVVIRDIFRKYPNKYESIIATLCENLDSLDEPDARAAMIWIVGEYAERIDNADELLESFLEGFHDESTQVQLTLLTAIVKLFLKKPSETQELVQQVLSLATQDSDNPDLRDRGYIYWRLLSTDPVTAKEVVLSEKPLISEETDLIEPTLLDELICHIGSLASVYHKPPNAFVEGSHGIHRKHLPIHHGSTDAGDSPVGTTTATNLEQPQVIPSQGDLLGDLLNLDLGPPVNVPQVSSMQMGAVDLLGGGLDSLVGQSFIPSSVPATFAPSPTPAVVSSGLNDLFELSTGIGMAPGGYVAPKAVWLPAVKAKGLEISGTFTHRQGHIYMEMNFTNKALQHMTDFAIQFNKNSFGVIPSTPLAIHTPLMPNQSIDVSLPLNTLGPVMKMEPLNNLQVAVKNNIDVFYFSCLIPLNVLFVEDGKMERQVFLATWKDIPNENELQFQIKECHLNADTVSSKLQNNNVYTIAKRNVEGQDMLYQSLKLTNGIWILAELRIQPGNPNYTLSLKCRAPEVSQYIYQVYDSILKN
# [12] = cytosolic pH regulators acting via V-ATPase – S. cerevisiae, pHLuorin, HTS validation (AID 504600; in the data active means response above about 15%;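 further: plate controls were DMSO for no effect and reference compound for full effect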); conditions: V-ATPase proton transport, at 10 µM, stronger effect = higher value
# [13] = tested on: anti-desmoglein-3 scFv antibody binding to human DSG3; experiment: blockers of pathogenic pemphigus antibody–desmoglein-3 binding – biochemical, validation compound set, bead-based, flow cytometry, pilot screen (AID 588368;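 active means binding below the plate cutoff, the plate median minus 3 SD, with a reading above zero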;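 further: signal is the median channel fluorescence of bead-bound GFP antibody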); conditions: Protein G beads, DSG3-Fc, scFv-GFP binding, at 10 µM, stronger effect = lower value
# [14] = Nile Red efflux blockade in pump-expressing yeast – validation compound set, multiplex, phenotypic, pilot screen (AID 588506;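 active means efflux inhibition above 0.42, the validation set average plus 4 SD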;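 further: Nile Red retained in cells so higher fluorescence means more efflux inhibition; 0 = negative control wells and 1 = enniatin B 25 µM full block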); conditions: S. cerevisiae pump-expressing triplex, Nile Red efflux flow cytometry; at 10 µM; stronger effect = higher value; the pumps come from Candida albicans
# [15] = target: ATP-binding cassette sub-family B member 6 (Homo sapiens) (UniProt Q9NP58); experiment: blockers of ABCB6-driven porphyrin uptake – K562-ABCB6 cells, flow cytometry, validation set, pilot screen (AID 588550;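 active means inhibition above the screen-wide mean plus 3 SD, about 51%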;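 further: 0% = DMSO wells and 100% = benzethonium chloride 70 µM positive control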); conditions: K562-ABCB6 porphyrin accumulation, 1 h, at 10 µM, stronger effect = higher value
# Chain of ATP-binding cassette sub-family B member 6 (Homo sapiens) (Q9NP58 whole entry, looked up): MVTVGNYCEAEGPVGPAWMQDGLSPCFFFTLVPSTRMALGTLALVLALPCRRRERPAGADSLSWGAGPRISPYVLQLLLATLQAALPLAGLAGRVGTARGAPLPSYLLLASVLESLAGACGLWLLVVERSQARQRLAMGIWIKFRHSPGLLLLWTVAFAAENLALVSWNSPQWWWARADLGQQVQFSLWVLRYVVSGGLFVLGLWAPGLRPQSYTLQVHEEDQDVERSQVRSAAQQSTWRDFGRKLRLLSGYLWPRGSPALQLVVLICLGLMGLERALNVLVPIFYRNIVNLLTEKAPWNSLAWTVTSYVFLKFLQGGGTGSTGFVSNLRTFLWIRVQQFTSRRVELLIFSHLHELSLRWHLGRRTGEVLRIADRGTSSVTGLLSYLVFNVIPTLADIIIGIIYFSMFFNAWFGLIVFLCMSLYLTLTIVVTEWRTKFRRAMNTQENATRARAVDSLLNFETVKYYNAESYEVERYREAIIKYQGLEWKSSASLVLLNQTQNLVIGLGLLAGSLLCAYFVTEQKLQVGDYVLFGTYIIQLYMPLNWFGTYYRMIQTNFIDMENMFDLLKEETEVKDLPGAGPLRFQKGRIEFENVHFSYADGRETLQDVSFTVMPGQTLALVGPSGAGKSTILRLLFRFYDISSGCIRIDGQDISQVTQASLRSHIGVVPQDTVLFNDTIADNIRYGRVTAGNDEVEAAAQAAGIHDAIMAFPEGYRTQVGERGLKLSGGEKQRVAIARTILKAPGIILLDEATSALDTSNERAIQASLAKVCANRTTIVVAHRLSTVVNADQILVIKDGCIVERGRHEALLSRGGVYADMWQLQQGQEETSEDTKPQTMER
# [16] = AML differentiation inducers, ER-HoxA9 marrow cells – cell-based, GFP/MAC1 double positive, flow cytometry, validation set, primary screen (AID 588685;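 active means differentiation response of at least 50%, scaled between solvent and reference control, from cells with both markers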;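 further: compound exposure lasts four days before antibody staining and flow analysis; 0% = DMSO wells and 100% = 5 µM fulvestrant positive control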); conditions: stronger effect = higher value, normalized: vehicle 0, fulvestrant 100
# [17] = measured here: daughter cell gate
# [18] = measured here: mother cell gate
# [19] = measured here: daughter cell gate response
# [20] = measured here: mother cell gate response
smiles,measurement,setting,value
Oc1ccc2ccccc2c1N=Nc1nccs1,GFP response vs DMSO,[1],101% (inactive)
same,GFP response vs DMSO,[1]; [17],98.1%
same,GFP response vs DMSO,[1]; [18],98%
same,GFP response relative to DMSO,[2],163% (active)
same,GFP response relative to DMSO,[2]; [19],151%
same,GFP response relative to DMSO,[2]; [20],165%
same,GFP response vs DMSO,[3],116% (inactive)
same,"GFP response, % of DMSO",[4],89.3% (inactive)
same,"GFP response, % of DMSO",[5],105% (inactive)
same,"GFP response, % of DMSO",[5]; [17],101%
same,"GFP response, % of DMSO",[5]; [18],102%
same,fluorescence change (kMESF span),[6],0.51 (inactive)
O=C(c1ccc2c(c1)OCO2)N1CCN(c2ccccc2)CC1,GFP response vs DMSO,[1],98.2% (inactive)
same,GFP response vs DMSO,[1]; [17],97.1%
same,GFP response vs DMSO,[1]; [18],94%
same,GFP response relative to DMSO,[2],96.7% (inactive)
same,GFP response relative to DMSO,[2]; [19],104%
same,GFP response vs DMSO,[3],98.3% (inactive)
same,"GFP response, % of DMSO",[4],98% (inactive)
same,"GFP response, % of DMSO",[5],99.7% (inactive)
O=C(c1ccc(Cl)c([N+](=O)[O-])c1)N1CCN(c2ccccc2)CC1,GFP response vs DMSO,[1],99.4% (inactive)
same,GFP response vs DMSO,[1]; [17],101%
same,GFP response vs DMSO,[1]; [18],96.7%
same,GFP response relative to DMSO,[2],116% (inactive)
same,GFP response relative to DMSO,[2]; [19],114%
same,GFP response relative to DMSO,[2]; [20],111%
same,GFP response vs DMSO,[3],102% (inactive)
same,"GFP response, % of DMSO",[4],97.8% (inactive)
same,"GFP response, % of DMSO",[5],95.5% (inactive)
same,"GFP response, % of DMSO",[5]; [17],101%
same,"GFP response, % of DMSO",[5]; [18],92.6%
same,fluorescence change (kMESF span),[6],2.52 (inactive)
CCCCC(=O)O[C@]1(C(=O)CO)CC[C@H]2[C@@H]3CCC4=CC(=O)CC[C@]4(C)[C@H]3[C@@H](O)C[C@@]21C,GFP response vs DMSO,[1],96.8% (inactive)
same,GFP response vs DMSO,[1]; [17],96.4%
same,GFP response vs DMSO,[1]; [18],99%
same,GFP response relative to DMSO,[2],101% (inactive)
same,GFP response relative to DMSO,[2]; [19],101%
same,GFP response relative to DMSO,[2]; [20],99.3%
same,GFP response vs DMSO,[3],105% (inactive)
same,"GFP response, % of DMSO",[4],99.3% (inactive)
same,"GFP response, % of DMSO",[5],101% (inactive)
same,"GFP response, % of DMSO",[5]; [17],101%
same,"GFP response, % of DMSO",[5]; [18],101%
same,double positive events,[7],62.4%
same,vesicle binding response,[7],271% (inactive)
same,inhibition,[8],4.42% (inactive)
same,superoxide response (% of plate),[9],83.1% (inactive)
same,aptamer binding inhibition,[10],2% (inactive)
same,inhibition,[11],-7.47% (inactive)
same,response,[12],-1.11% (inactive)
same,binding (% of control),[13],101% (inactive)
same,efflux inhibition (fraction of control),[14],0.1 (inactive)
same,inhibition,[15],9% (inactive)
same,differentiation response,[16],-6.66% (inactive)
O=C1C=CC(=O)N1c1cccc(-c2ccccc2)c1,GFP response vs DMSO,[1],70.2% (inactive)
same,GFP response vs DMSO,[1]; [17],84.3%
same,GFP response vs DMSO,[1]; [18],59.1%
same,GFP response relative to DMSO,[2],220% (active)
same,GFP response relative to DMSO,[2]; [20],191%
same,GFP response vs DMSO,[3],109% (inactive)
same,"GFP response, % of DMSO",[4],104% (inactive)
same,"GFP response, % of DMSO",[5],86.1% (inactive)
same,"GFP response, % of DMSO",[5]; [17],93.2%
same,"GFP response, % of DMSO",[5]; [18],70.8%
O=C(/C=C/Sc1ncn[nH]1)c1ccc(Cl)cc1,GFP response vs DMSO,[1],106% (inactive)
same,GFP response vs DMSO,[1]; [17],106%
same,GFP response vs DMSO,[1]; [18],99.8%
same,GFP response relative to DMSO,[2],213% (active)
same,GFP response relative to DMSO,[2]; [19],198%
same,GFP response relative to DMSO,[2]; [20],214%
same,GFP response vs DMSO,[3],114% (inactive)
same,"GFP response, % of DMSO",[4],89.5% (inactive)
same,"GFP response, % of DMSO",[5],110% (inactive)
same,"GFP response, % of DMSO",[5]; [17],108%
same,"GFP response, % of DMSO",[5]; [18],104%
same,fluorescence change (kMESF span),[6],2.12 (inactive)
Cc1[nH][nH]c(=O)c1C(c1ccc(-c2ccc(Cl)cc2)o1)c1c(C)[nH][nH]c1=O,GFP response vs DMSO,[1],101% (inactive)
same,GFP response vs DMSO,[1]; [17],102%
same,GFP response vs DMSO,[1]; [18],99.8%
same,GFP response relative to DMSO,[2],188% (active)
same,GFP response relative to DMSO,[2]; [19],179%
same,GFP response relative to DMSO,[2]; [20],179%
same,GFP response vs DMSO,[3],114% (inactive)
same,"GFP response, % of DMSO",[4],103% (inactive)
same,"GFP response, % of DMSO",[5],101% (inactive)
same,"GFP response, % of DMSO",[5]; [17],102%
same,"GFP response, % of DMSO",[5]; [18],95.6%
same,fluorescence change (kMESF span),[6],0.2 (inactive)

# Reference: PubChem BioAssay
